The values that follow come from publication PMC4336329 (PLoS ONE, 2015).

Screen size: about 310,000 compounds; about 14,000 (4.5%) showed an effect of 50% or more. The effect is printed as a negative number. The full list was thinned out, with strong results kept by preference.
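Further: peak tail current of the secondary pulse compared with the same well before compound.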

For this experiment, the target named is human ether-à-go-go-related gene (hERG) potassium channel (human, UniProt Q12809). Nature of the experiment: primary screen, population patch clamp on CHO cells stably expressing hERG; higher = less effect of the substance.
Chain of human ether-à-go-go-related gene (hERG) potassium channel (Q12809 whole entry, looked up): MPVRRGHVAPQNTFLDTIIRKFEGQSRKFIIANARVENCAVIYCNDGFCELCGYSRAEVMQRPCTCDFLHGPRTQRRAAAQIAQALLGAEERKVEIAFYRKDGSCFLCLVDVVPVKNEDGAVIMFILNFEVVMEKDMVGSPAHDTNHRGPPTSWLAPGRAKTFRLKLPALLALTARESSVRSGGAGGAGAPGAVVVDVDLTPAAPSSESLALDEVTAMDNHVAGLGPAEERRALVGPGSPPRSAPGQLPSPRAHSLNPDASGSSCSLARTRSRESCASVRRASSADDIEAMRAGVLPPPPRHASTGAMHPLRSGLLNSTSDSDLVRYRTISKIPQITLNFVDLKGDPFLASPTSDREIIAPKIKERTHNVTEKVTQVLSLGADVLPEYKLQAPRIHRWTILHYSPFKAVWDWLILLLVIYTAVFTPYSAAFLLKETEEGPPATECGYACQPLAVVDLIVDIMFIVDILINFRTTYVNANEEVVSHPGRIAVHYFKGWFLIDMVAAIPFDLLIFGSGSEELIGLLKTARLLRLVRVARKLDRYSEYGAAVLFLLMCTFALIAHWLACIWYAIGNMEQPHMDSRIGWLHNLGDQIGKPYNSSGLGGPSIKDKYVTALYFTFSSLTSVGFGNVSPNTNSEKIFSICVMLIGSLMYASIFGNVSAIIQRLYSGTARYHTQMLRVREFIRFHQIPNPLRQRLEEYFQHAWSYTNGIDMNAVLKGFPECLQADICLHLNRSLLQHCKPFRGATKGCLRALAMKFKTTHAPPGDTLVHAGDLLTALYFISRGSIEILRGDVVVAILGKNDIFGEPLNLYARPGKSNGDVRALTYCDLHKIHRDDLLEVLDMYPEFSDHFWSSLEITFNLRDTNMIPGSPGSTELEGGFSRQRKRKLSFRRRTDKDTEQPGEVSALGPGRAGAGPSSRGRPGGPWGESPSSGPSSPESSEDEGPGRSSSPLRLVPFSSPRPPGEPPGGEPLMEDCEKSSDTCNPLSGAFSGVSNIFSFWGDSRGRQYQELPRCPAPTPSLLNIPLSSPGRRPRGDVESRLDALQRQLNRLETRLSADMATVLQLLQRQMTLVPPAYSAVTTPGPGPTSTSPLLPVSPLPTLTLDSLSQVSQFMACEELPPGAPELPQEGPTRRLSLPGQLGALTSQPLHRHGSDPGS
Regarding `CCCCOC(=O)Nc1ccc(S(=O)(=O)Nc2ccc([N+](=O)[O-])cc2)cc1`, the “hERG current change (%, negative = inhibition) at 10uM” value was 9.83%. To `CN1CCN(c2ccccc2NC(=O)c2ccc(Br)o2)CC1` belongs -67.9%. As for `CCC(=O)c1ccc(OCC(O)Cn2nc(C)c(C(C)=O)c2C)cc1` (stereo not drawn), the “hERG current change (%, negative = inhibition) at 10uM” value was -36.7%. To `CCn1c(SCC(=O)Nc2oc(-c3ccccc3)c(-c3ccccc3)c2C#N)nnc1-c1ccncc1` belongs -68.2%; to `Cc1cn2c(-c3ccc(Cl)cc3)nnc2s1`, -33.3%. To `CCN1CCN(S(=O)(=O)c2ccc(Cl)c(C(=O)Nc3ccc(OC(F)F)cc3)c2)CC1` belongs -70.4%. With `Cc1ccc(Nc2c(-c3ccc(C)o3)nc3cnccn23)cc1`, the “hERG current change (%, negative = inhibition) at 10uM” value was 4.98%. To `O=c1cc(N2CCCCC2)c(-c2ccccc2)nn1Cc1cccc(Cl)c1` belongs 0.996%; to `CC(=O)O[C@@H]1[C@H](OC(=O)CC(C)C)c2c(ccc3ccc(=O)oc23)OC1(C)C`, -67.2%; to `CCN1CCCC1Cn1cnc2c([nH]c3cccc(Cl)c32)c1=O` (stereo not drawn), -67.2%.

On to `Cc1ccc([N+](=O)[O-])cc1NC(=O)/C=C/C(=O)O`, for which the “hERG current change (%, negative = inhibition) at 10uM” value is -2.79%. To `O=C(CN1CCN(C(c2ccccc2)c2ccccc2)CC1)NC(=O)NCc1ccco1` belongs -5.1%; to `O=C(NCC(=O)N(Cc1ccccc1)C(C(=O)NC1CCCC1)c1ccncc1)c1ccco1` (stereo not drawn), 5.71%. To `CC(OC(=O)c1ccc(NS(=O)(=O)c2ccc3[nH]c(=O)[nH]c3c2)cc1)C(N)=O` (stereo not drawn) belongs 18.1%. The result for `COc1ccc(CC(=O)Nc2sc3c(c2C(N)=O)CCCC3)cc1` reads -1.39%.

As for `CCOC(=O)c1c(NC(=O)C2CCCCC2)sc2c1CCN(CC)C2.Cl`, the “hERG current change (%, negative = inhibition) at 10uM” value is on record as -51.7%. To `O=C(N/N=C/c1ccc(Cl)cc1Cl)C(=O)NC1CC1` belongs 17.4%. To `Cc1cccnc1NC(=O)Nc1ccc(Cl)cc1` belongs 9.39%. To `Cc1ccc(S(=O)(=O)CC(=O)N2CCCC2)cc1` belongs -0.506%.

Take `CN(CC(=O)Nc1ccc(Cl)c(Cl)c1)C1CCCCC1.O=C(O)C(=O)O`: the “hERG current change (%, negative = inhibition) at 10uM” value was -7.28%. Take `CC1=C(C#N)C(=O)N(C2CCS(=O)(=O)C2)C(=O)/C1=C\c1ccco1` (stereo not drawn): the “hERG current change (%, negative = inhibition) at 10uM” value came out at 7.81%. Turning to `COC(=O)c1ccc(COc2ccc(C)c(C)c2)o1`, the “hERG current change (%, negative = inhibition) at 10uM” value is 12.3%. The result for `CCCCN(CC)CCCNC(=S)Nc1ccc2nc(N3CCN(C)CC3)cc(C)c2c1` reads 5.19%; that for `CC(NC(=O)c1ccccc1)c1nc2ccccc2n1Cc1ccc(C#N)cc1` (stereo not drawn), -68.6%; that for `Cc1ccccc1C(=O)Nc1cccc(NC(=O)c2cccnc2)c1`, -9.39%. For the compound `O=C(/C=C/c1ccc(Cl)cc1)N1CCN(c2c(Cl)cccc2[N+](=O)[O-])CC1`, the “hERG current change (%, negative = inhibition) at 10uM” value is recorded as -58%. The result for `COc1ccc2[nH]cc(CCNS(=O)(=O)c3ccc(F)cc3)c2c1` reads 4.05%; that for `CC(CC(=O)N1CCN(S(=O)(=O)c2ccc([N+](=O)[O-])cc2)CC1)c1ccccc1` (stereo not drawn), -67.8%; that for `CC(Sc1nnc(-c2cccs2)n1Cc1ccccc1)C(=O)NCc1ccc2c(c1)OCO2` (stereo not drawn), -55.9%. To `COc1ccc(C(=O)c2c(C)oc3ccc(O)c(CN4CCOCC4)c23)cc1` belongs -29.5%. To `CC1(C)CC(=O)N(c2cccc(Cl)c2)C(=O)C1` belongs 10.4%. Consider `Cc1cccc(NC(=O)c2cc(S(=O)(=O)NCc3ccco3)ccc2F)c1C`, for which the “hERG current change (%, negative = inhibition) at 10uM” value is reported as 4.11%. Regarding `CC(=O)Nc1ccccc1C(=O)C(=O)Nc1ccc(C)c(F)c1`, the “hERG current change (%, negative = inhibition) at 10uM” value is given as 24.3%.

`Cc1ccc(CCNC(=O)CNS(=O)(=O)c2ccc3nc(C)sc3c2)cc1`: the “hERG current change (%, negative = inhibition) at 10uM” value is recorded as 2.53%. For the compound `O=C(CCN1C(=O)c2ccccc2C1=O)Nn1cnnc1`, the “hERG current change (%, negative = inhibition) at 10uM” value was -0.368%. The result for `CC(=O)NCC(=O)N1CCCC(C(=O)c2ccc(-c3ccccc3)c(F)c2)C1` (stereo not drawn) reads -25.1%. To `CCOC(=O)C1(Cc2ccccc2)CCN(Cc2cccn2-c2cccnc2)CC1` belongs -39%; to `CN(CC(=O)Nc1ccc(F)c(F)c1F)C1CCCCC1`, -52.5%; to `Clc1ccc(Cn2c(-c3cccnc3Cl)nc3ccccc32)c(Cl)c1`, -22.1%. The result for `COc1cc(C(=O)NCc2ccc(S(N)(=O)=O)cc2)ccc1OCC(=O)Nc1cccc(C(F)(F)F)c1` reads 15.5%; that for `CCOC(=O)N1CCN(c2nc(C)c3c(n2)CCCC3=O)CC1`, 7.97%. For the compound `CCN1C(=O)[C@@H]2[C@@H](c3ccc(-c4ccc5c(c4)OCO5)cc3)N3CCCC[C@@]3(C(=O)OC)[C@@H]2C1=O.O=C(O)C(F)(F)F`, the “hERG current change (%, negative = inhibition) at 10uM” value was 21%.

For the compound `CCCc1[nH]n(-c2ccc([N+](=O)[O-])cc2)c(=O)c1C=NCCN1CCNCC1`, the “hERG current change (%, negative = inhibition) at 10uM” value is -47.1%.

For the compound `COc1cccc(C2C(C(=O)c3sc(C)nc3C)=C(O)C(=O)N2CCN2CCOCC2)c1` (stereo not drawn), the “hERG current change (%, negative = inhibition) at 10uM” value was 10.8%. The result for `Cc1c(CN2CCN(C)C(CCO)C2)[nH]c2c(Cl)cccc12` (stereo not drawn) reads -42%; that for `COc1ccccc1CNCc1ccc(OC)c(OC)c1OC.O=C(O)C(=O)O`, -8%; that for `CCc1ccc(NC(=O)N(Cc2cccnc2)Cc2ccco2)cc1`, -53.1%. The result for `Cc1ccc(-c2cc(C(F)(F)F)n3nc(C(=O)N4CCN5CCCC5C4)cc3n2)cc1` (stereo not drawn) reads -48.3%; that for `CCN(CC)CCNC(=O)c1cc([N+](=O)[O-])c(N(C)C)cc1OC.Cl`, -12%; that for `Cc1ccccc1NCC(=O)N/N=C\c1ccc2c(c1)OCO2`, -0.637%. Take `CCOc1ccc(NC(=O)CSc2nc3nc4c(cc3c(=O)n2CC)COC(C)(C)C4)cc1`: the “hERG current change (%, negative = inhibition) at 10uM” value is on record as 0.831%.

In the case of `c1ccc(CCCCN2CCN=C2Nc2ccccc2)cc1`, the “hERG current change (%, negative = inhibition) at 10uM” value is listed as -42%. To `COc1ccc(-c2cc(=Nc3ccc(C(=O)O)cc3)c3cc(C)ccc3o2)cc1` belongs 12.7%. To `COc1ccc(CCNC(=O)Cn2nc([N+](=O)[O-])c(Br)c2C)cc1OC` belongs -0.503%. The result for `CCCCOc1ccc(NC(=O)CN2CCN(Cc3ccccc3)CC2)cc1` reads -49.4%; that for `Cc1ccccc1-c1nnc(CS(=O)(=O)c2ccccc2)o1`, -19.2%; that for `CN1CCN(Cc2nnc3n2-c2ccc(Cl)cc2C(c2ccccc2)=NC3)CC1.O=CO`, -64.7%.

For the compound `CCCCCCSc1ccc([C@@H]2[C@H]3C(=O)N(CC)C(=O)[C@H]3[C@]3(C(=O)OC)CCCN23)cc1.O=C(O)C(F)(F)F`, the “hERG current change (%, negative = inhibition) at 10uM” value was -7.59%. The result for `COC(=O)C(NC(=O)c1ccco1)(Nc1nc(C2CC2)cs1)C(F)(F)F` (stereo not drawn) reads 11.7%; that for `O=c1c2ccccc2nc(/C=C/c2ccc(Br)cc2)n1CCO`, 2.81%; that for `COc1ccc(/C=N/NC(=O)CCN2CCN(c3ccccc3)CC2)c(OC)c1OC`, -3.73%.

As for `CCn1c(SCC(=O)NC2CCCC2)nnc1-c1cccnc1`, the “hERG current change (%, negative = inhibition) at 10uM” value turned out to be 5.55%. In the case of `COc1ccc(C(=O)N2N=C(c3ccc(NS(C)(=O)=O)cc3)CC2c2cccs2)cc1` (stereo not drawn), the “hERG current change (%, negative = inhibition) at 10uM” value turned out to be -10.6%. The result for `Cc1nc(N2CCN(C(=O)CCC(=O)O)CC2)c2c(C)c(C)sc2n1` reads -1.2%; that for `CCOc1ccc2nc(N(CCN(CC)CC)C(=O)c3cccc([N+](=O)[O-])c3)sc2c1.Cl`, -59.5%; that for `CSc1ccccc1NC(=O)CN(C)C(=O)CCc1c[nH]c2ccccc12`, 0.0989%. On to `CCOc1ccc(NC(=O)CN2CCN(CC(=O)Nc3ccc(C(N)=O)cc3)CC2)cc1`, for which the “hERG current change (%, negative = inhibition) at 10uM” value is on record as -72.6%. To `CCN1CCCC1Cn1cnc2c([nH]c3ccc(C)cc32)c1=O` (stereo not drawn) belongs -70%; to `CCC(C)NCCOCCOc1ccc(Br)cc1.O=C(O)C(=O)O` (stereo not drawn), -18.1%; to `Cc1ccc2nc(-c3cccnc3)oc2c1`, 5.22%. To `COc1ccc(OC)c(C2=Nn3c(nnc3-c3cc(OC)c(OC)c(OC)c3)SC2)c1` belongs -21%; to `Cc1ccc(NS(=O)(=O)c2ccc(NC(=O)[C@@H]3CCCC[C@@H]3C(=O)O)cc2)c(C)c1`, 18%; to `CN(Cc1cccnc1)C(=O)CNC(=O)c1ccc(Cl)cc1Cl`, -17.2%. The result for `O=C1CN(C(=O)CN2CCOCC2)C(c2ccccc2)c2cc(Br)ccc2N1` (stereo not drawn) reads -32.3%; that for `COc1ccccc1CNC(=O)CCC(=O)N1C[C@H]2C[C@@H](C1)c1cccc(=O)n1C2`, -5.65%.

As for `O=c1c2[nH]c3cccc(Cl)c3c2ncn1CC1CCCO1` (stereo not drawn), the “hERG current change (%, negative = inhibition) at 10uM” value worked out at -9.51%. Turning to `COc1cc(/C=C/c2nc3ccccc3c(=O)[nH]2)cc(Br)c1O`, the “hERG current change (%, negative = inhibition) at 10uM” value is listed as 30.6%. To `O=C(Nc1cc(C(F)(F)F)ccc1Cl)C(Sc1cccc[n+]1[O-])c1ccccc1` (stereo not drawn) belongs -14.5%; to `CN(C)S(=O)(=O)N1CCCC(C(=O)c2ccc(-c3ccccc3)c(F)c2)C1` (stereo not drawn), 7.39%.

As to `Cc1ccc(C(C(=O)NC(C)(C)C)N(C(=O)c2csnn2)c2ccccc2F)o1` (stereo not drawn), the “hERG current change (%, negative = inhibition) at 10uM” value is reported as -9.84%. To `CCOC(=O)c1nc(NCc2cccnc2)c2ccccc2n1` belongs -15.3%. To `NC(=S)NNC(=O)/C(=C/c1ccc(Br)cc1)NC(=O)c1ccccc1` belongs 40%; to `O=c1cc(CN2CCN(c3cccc(C(F)(F)F)c3)CC2)nc2sccn12`, -46.3%.

Turning to `O=C(NCCN1CCN(c2ccccc2F)CC1)c1cccn2c(=O)c3ccccc3nc12`, the “hERG current change (%, negative = inhibition) at 10uM” value was -71.5%.

For `O=C(Nc1ccc(F)cc1)C1CCN(C(=O)c2ccc(F)cc2)CC1`, the “hERG current change (%, negative = inhibition) at 10uM” value is -37.4%.

In the case of `CCC(C)N(C(=O)COc1ccccc1C(=O)NCc1ccccc1)C1CCS(=O)(=O)C1` (stereo not drawn), the “hERG current change (%, negative = inhibition) at 10uM” value was -39.2%. The result for `O=C(Nc1ccccc1C(F)(F)F)N1CCN(c2ccc3nnc(-c4ccc(F)cc4)n3n2)CC1` reads -65.9%; that for `CN1C[C@H](CO)C=C2c3cccc4[nH]cc(c34)C[C@H]21`, 4.32%.

On to `COC(=O)Cn1cc(C(=O)OC)c2ccccc21`, for which the “hERG current change (%, negative = inhibition) at 10uM” value is reported as -4.51%. The result for `CCOC(=O)c1ccc(-n2ccnc2)c(NC(=O)c2ccc(C(C)(C)C)cc2)c1` reads -41%; that for `CCCCCCNCc1cccc(Br)c1.Cl`, -11.3%. The result for `O=C(Nc1cccc(Cl)c1N1CCOCC1)c1ccc([N+](=O)[O-])o1` reads 2.67%. The result for `CCN(CC)CCNC(=O)c1ccc(Sc2ccc(C)cc2)c(NC(C)=O)c1` reads -58.2%; that for `Cn1ncc2c(NCc3ccccc3)ncnc21`, -11%; that for `COc1ccc(O[C@H]2C=C[C@@H](c3ccccc3)O[C@@H]2CO/N=C(\C)CCN2CCc3nc(-c4ccccc4)c(-c4ccccc4)cc3C2)cc1`, 6.94%. Turning to `Cc1nnc(N2C(=O)C(O)=C(C(=O)c3ccco3)C2c2cccc3ccccc23)s1` (stereo not drawn), the “hERG current change (%, negative = inhibition) at 10uM” value is reported as -0.387%.

Take `COc1cccc(-n2c(Cc3cc(=O)[nH]c(=O)[nH]3)nnc2SCc2cccc(C(F)(F)F)c2)c1`: the “hERG current change (%, negative = inhibition) at 10uM” value is given as 15.8%. To `Cc1cc(C)nc(/N=C(\N)Nc2cccc(OCc3ccccc3)c2)n1` belongs -74.1%. The result for `Cc1nc2sc(C(c3cccs3)N3CCN(Cc4ccccc4)CC3)c(O)n2n1` (stereo not drawn) reads -81.2%.
